Results published in PubChem BioAssay (NCI).
This is part of a sample that, as a whole, favours compounds with a hit. Of some 83,000 tested, about 20% had one in any assay.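 Testing used 96-well plates and a 48-hour single-concentration exposure. Example: -40 means 40% of the starting cells died.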 Activity calls are given as the source filed them. The calls were made as follows: active = growth percent below 10; inactive = the rest.

The compounds below were run on HL-60(TB) leukemia (assay: NCI-60 one-dose screen, 48 h (100 = growth as untreated, 0 = no growth, -100 = all killed)). Conditions: 10 µM unless noted.

| Structure (SMILES) | growth |
| --- | --- |
| Fc1ccc(-c2cc3nc(C(Cl)Cl)nc(-c4ccc(F)cc4)n3n2)cc1 | -1.81% (active) |
| O=S(=O)(Oc1ccc(-c2nnc(Nc3ccccc3)s2)cc1)C(F)(F)C(F)(F)C(F)(F)C(F)(F)C(F)(F)C(F)(F)F | 70.6% (inactive) |
| N#Cc1cccc(-c2cc(-c3ccc4c(c3)OCCO4)[nH]n2)c1 | 6.12% (active) |
| CC1(C)CC[C@]2(C(=O)N3CCOCC3)CC[C@]3(C)C(=CC[C@@H]4[C@@]5(C)C/C(=C/c6ccco6)C(=O)C(C)(C)[C@@H]5CC[C@]43C)[C@@H]2C1 | 57.2% (inactive) |
| CCN(CC)c1ccc(/C=N/NC(=O)c2ccc(NS(C)(=O)=O)cc2)c(O)c1 | 0.843% (active) |
| O=C(O)c1ccc(-n2cc(CNc3ccc(F)cc3)c(-c3ccc(C(F)(F)F)cc3)n2)cc1 | 87.1% (inactive) |
| CCn1c2ccc(/C=N/NS(=O)(=O)CCN(C)C)cc2c2cc(/C=N/NS(=O)(=O)CCN(C)C)ccc21 | 103% (inactive) |
| COc1ccc(-c2c3c(cn2Cc2cccc(OC)c2)-c2oncc2CCC3)cc1 | 100% (inactive) |
| CCCCCc1ccc(S(=O)(=O)Nc2cccc(-c3csc(NC(=O)CCCCCN4CCN(C)CC4)n3)c2)cc1 | -41.5% (active) |
| O=S(=O)(Oc1ccc(-c2cn3ccoc3n2)cc1)C1CCCCC1 | 90.2% (inactive) |
| COc1ccc(-c2csc(N/N=C/c3c(-c4ccc(S(C)(=O)=O)cc4)nc4ccccn34)n2)cc1 | 103% (inactive) |
| CC(=O)NC(C)(C)C(=O)N1CCC[C@H]1C(=O)NC(C)(C)C(=O)N[C@@H](C)C(=O)NC(C)(C)C(=O)NC(C)(C)C(=O)N[C@@H](CCC(N)=O)C(=O)NC(C)(C)C(=O)N[C@H](C(=O)NC(C)(C)C(=O)NCC(=O)N[C@@H](CC(C)C)C(=O)NC(C)(C)C(=O)N1CCC[C@H]1C(=O)N[C@H](C(=O)NC(C)(C)C(=O)NC(C)(C)C(=O)N[C@@H](CCC(N)=O)C(=O)N[C@@H](CCC(N)=O)C(=O)N[C@H](CO)Cc1ccccc1)C(C)C)C(C)C | 7.73% [4.25 µM] (active) |
| CN1CCN(c2nc(-c3csc(-c4ccncc4)n3)cc3ccccc23)CC1 | 32.2% (inactive) |
| COc1cc(/C=C2\C(=O)Nc3cc(Cl)ccc32)ccc1OCc1ccc(F)cc1 | 120% (inactive) |
| CNC(=O)c1cc(-n2ccc3cc(NC(=O)Nc4ccc(N5CCOCC5)c(C(F)(F)F)c4)ccc32)ccn1 | -37.1% (active) |
| O=C(CCCCCCNC(=O)C(O)(O)C(F)(F)F)Nc1ccc(Br)cc1 | 10.4% (inactive) |
| O=C(CN1CCN(c2cc(=O)n(-c3ccccc3)c3ccccc23)CC1)Nc1ccc(F)cc1 | 47.7% (inactive) |
| Nc1ncc(-c2ccc(NS(=O)(=O)c3ccc(Cl)c(Cl)c3)cc2)[nH]1 | 47.7% (inactive) |
| O=C(CSc1nc2ccccc2c(=O)n1-c1ccccc1)Nc1cccc(C(=O)/C=C/c2ccccc2)c1 | 99.1% (inactive) |
| CCN1C(=S)N(CC)C2C1NN=C1SC(c3ccccc3)=CC(=O)N12 (stereo not drawn) | 86.9% (inactive) |
| Cc1ccc(C)c(NC2=C(Cl)C(=O)c3nc(C)ccc3C2=O)c1 | -25.8% (active) |
| C/C(CC1(O)C(=O)Nc2ccccc21)=N\O (stereo not drawn) | 97% (inactive) |
| CS(=O)(=O)c1ccc(-n2cc(/C=N/O)c(-c3ccccc3)n2)cc1 | -45.8% (active) |
| Cc1cn(-c2cc(NC(=O)c3cncc(C#Cc4cnc5ccc(O[C@H]6CCOC6)nn45)c3)cc(C(F)(F)F)c2)cn1 | 37.6% (inactive) |
| COc1cc2c3c(cc4c5c(ccc4c3c1OC)OCO5)N(CCN(C)C)C2=O | -17.1% (active) |
| COc1ccc(-c2nn(-c3ccccc3)cc2/C=C/C(=O)c2ccc(NC(=O)CCCCCCC(=O)NO)cc2)cc1 | 116% (inactive) |
| COc1ccc(-c2cnc(NC(=O)CCCCCCNC(=O)C(O)(O)C(F)(F)F)s2)cc1 | 10.5% (inactive) |
| CCN1C(=O)N(CC)C2SC(N/N=C/c3ccc(F)cc3)=NC21 (stereo not drawn) | 2.85% (active) |
